Screening data from PubChem.
Compounds with a hit are over-represented: about 1.4% of the library has one in this group of screens.
Bcl-2 Bim block: inhibitors of Bim-Bcl-2 interaction, human | P10415 | 190,000 tested, 0.06% active | inhibition, % at 10 µM | Bead-based flow cytometry, Bim peptide-Bcl-2 binding; in the data active = inhibition above about 40%;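 note: 0% = no compound wells with probe peptide and 100% = reference peptide inhibitor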
Bcl-W Bim block: inhibitors of Bim-Bcl-W interaction, human | Q92843 | bead-based flow cytometry, Bim peptide-Bcl-W binding | inhibition, % at 10 µM | 190,000 tested, 0.02% active;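 note: 0% = bound tracer without compound and 100% = peptide blocker; higher means less fluorescent Bim peptide bound to Bcl-W beads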
Target sequence (Q92843 whole entry, looked up): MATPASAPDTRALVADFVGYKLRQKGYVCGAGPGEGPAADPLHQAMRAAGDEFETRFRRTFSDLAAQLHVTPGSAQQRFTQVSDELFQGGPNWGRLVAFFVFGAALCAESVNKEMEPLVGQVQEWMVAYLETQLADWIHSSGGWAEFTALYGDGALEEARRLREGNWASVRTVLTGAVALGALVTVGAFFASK
Bcl-XL Bim block: human Bim-Bcl-XL interaction inhibition; Q07817; Bim peptide-Bcl-XL binding, bead flow cytometry, fluorescence; inhibition, % at 10 µM; 190,000 tested, 0.04% active; AID 1007
Target sequence (Q07817 whole entry, looked up): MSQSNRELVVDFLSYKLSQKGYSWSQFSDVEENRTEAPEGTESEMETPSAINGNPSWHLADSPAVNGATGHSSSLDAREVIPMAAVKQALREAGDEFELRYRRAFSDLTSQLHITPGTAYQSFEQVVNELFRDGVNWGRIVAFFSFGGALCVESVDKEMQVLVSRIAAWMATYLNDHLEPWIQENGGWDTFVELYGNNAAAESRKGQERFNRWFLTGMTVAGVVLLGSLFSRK
Bim-Bcl-B: inhibitors of Bim-Bcl-B interaction, human. Q9HD36. bead-based flow cytometry, Bim peptide-Bcl-B binding. inhibition, % at 10 µM. 190,000 tested, 0.073% active. AID 951;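 note: 0% = tracer peptide without compound and 100% = reference inhibitor peptide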
Wee1 degr inh: blocks degradation of human Wee1 kinase; P30291; HeLa Luc-Wee1K328M stability, luciferase luminescence; 100% = proteasome inhibitor MG132 effect; reporter increase, % at 5 µM; 220,000 tested, 1.2% active;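 active = activation above the mean of all tested compounds plus 3 SD, set per screening run, cut at about 8.8% in these data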;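 note: cells exposed to compound for 20 h before luminescence read; 0% = DMSO alone and 100% = MG132 at 30 µM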
Bim-Bfl-1: inhibitors of Bim-Bfl-1 interaction, human; Q16548; Bead-based flow cytometry, Bim-Bfl-1 binding inhibition; inhibition, % at 10 µM; 190,000 tested, 0.12% active; AID 1008;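 note: 0% = wells without compound plus tracer and 100% = blocker peptide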
Target sequence (Q16548 whole entry, looked up): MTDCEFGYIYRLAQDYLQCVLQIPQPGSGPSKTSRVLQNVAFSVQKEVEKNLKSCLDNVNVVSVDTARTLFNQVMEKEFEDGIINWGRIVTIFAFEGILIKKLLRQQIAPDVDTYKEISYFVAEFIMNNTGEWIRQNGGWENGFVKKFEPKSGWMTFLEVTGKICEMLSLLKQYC
Wee1 stab conf: confirmation of human Wee1 degradation inhibitors; shares compounds with Wee1 degr inh; AID 1410; activation, % at 5 µM; 1,100 tested, 4% active; HeLa Luc-Wee1K328M degradation, luminescence; vehicle 0%, proteasome-blocked wells 100%; in the data active = activation above about 8.9%
Numbers without * were called inactive; nt = no result given. Cut-off read from the data, not from the text of the source, unless noted: active = inhibition above about 40%.

SMILES | Bcl-2 Bim block | Bcl-W Bim block | Bcl-XL Bim block | Bim-Bcl-B | Wee1 degr inh | Bim-Bfl-1 | Wee1 stab conf
COc1ccc(COc2cc(-c3cccc(OC)c3)nc3ccc(N)cc23)cc1 | 5 | 8 | 5 | 2 | 9.5* | 8 | nt
CC(C)c1ccc(/C=N/NC(=O)c2cccc(Cl)c2)cc1 | -6 | -5 | -7 | -6 | 14* | -2 | 6
O=C(NCc1cccnc1)c1ccc(Cn2c(=S)[nH]c3ccc(Br)cc3c2=O)cc1 | -3 | -5 | -1 | -10 | 3 | -4 | nt
Cc1ccc(NC(=O)NCc2c(C)nn(C)c2C)cc1Cl | -1 | -1 | -2 | -4 | 18* | -3 | 4
C/C=C/C(=O)OCC(=O)Nc1nc2ccc(C)cc2s1 | -6 | 4 | -4 | -6 | -2 | -11 | nt
COc1ccc(OC)c(C2=NOC(C(=O)NCc3cccs3)C2)c1 (stereo not drawn) | -4 | -1 | 0 | -1 | 0 | -2 | nt
N#Cc1cn(-c2ccccc2)nc1-c1ccc2c(c1)OCCO2 | -4 | -2 | -6 | 0 | 5 | -3 | nt
CCS(=O)(=O)c1ccc(C(=O)NC2CC2)c(Cl)c1Cl | 0 | 1 | 0 | -1 | 11* | 0 | 2
CC(C)(C)C(=O)/C=C/c1ccc(Oc2ccccc2)cc1 | nt | nt | nt | nt | -3 | nt | nt
C/C(=N/NC(=O)Cc1cccs1)c1ccco1 | 0 | 0 | -5 | -5 | -2 | -1 | nt
COc1ccc(-c2nc(CCl)cs2)cc1 | 0 | 2 | 0 | 0 | 12* | -3 | 3
C=CCN(CC=C)C(=S)NC(=O)c1ccc(C)c(Br)c1 | -1 | -6 | -6 | -7 | 0 | 1 | nt
O=C(O)/C=C/C(=O)N1Cc2cc3ccccc3nc2C1 | nt | nt | nt | nt | 0 | nt | nt
Cc1ccccc1OCC(=O)OCn1nnc2ccccc2c1=O | nt | nt | nt | nt | 13* | nt | 0
O=[N+]([O-])c1cc(/C=N/N2CCN(Cc3ccccc3)CC2)ccc1Cl | -7 | 1 | -3 | -3 | 15* | -8 | 4
CCCCN1CC(O)=C(c2nc3ccccc3[nH]2)C1=N | -8 | -4 | -7 | -6 | -1 | -10 | nt
COc1ccc(C(C)C)cc1S(=O)(=O)n1ccnc1C | -4 | -2 | -6 | -6 | 13* | -3 | 1
O=[N+]([O-])c1ccc2c(OCc3nnc(-c4ccccc4Br)o3)ncnc2c1 | nt | nt | nt | nt | 1 | nt | nt
CCCS(=O)(=O)N1CCN(S(=O)(=O)c2ccccc2[N+](=O)[O-])CC1 | 1 | -5 | -8 | 0 | 11* | 2 | -1
O=C(O)c1cccc(COc2ccccc2Cl)c1 | -8 | 0 | -14 | -7 | nt | -13 | nt
Cc1cc(-c2nnnn2-c2cc(Cl)cc(Cl)c2)no1 | nt | nt | nt | nt | 1 | nt | nt
COc1ccc(C2/C(=C(/O)c3ccc(C)cc3)C(=O)C(=O)N2C)cc1 (stereo not drawn) | -8 | -2 | -5 | -11 | 0 | -18 | nt
CCN(CC)c1ccc(NC(=O)c2cnccn2)cc1S(=O)(=O)Nc1ccc(OC)cc1 | 2 | 0 | -5 | 0 | 12* | -1 | 3
CCO[C@H]1OC(C(=O)N2CCN(C)CC2)=C[C@@H](C2CC2)[C@@H]1CCCO | -2 | 0 | 1 | -4 | -2 | -2 | nt
Cc1ccc(NC(=S)Nc2ccccn2)c(C)c1 | nt | nt | nt | nt | -2 | nt | nt
SMILES | Bcl-2 Bim block | Bcl-W Bim block | Bcl-XL Bim block | Bim-Bcl-B | Wee1 degr inh | Bim-Bfl-1 | Wee1 stab conf
O=C(/C=C/NNC(=O)c1ccccc1)c1ccc(Br)cc1 | -7 | 0 | -6 | -7 | 6 | -14 | nt
CCCSc1nnc(CSc2ncccn2)n1C | -2 | -3 | -4 | -4 | 0 | -3 | nt
COc1ccc(C2(C(=O)Nc3ccc(C)c(C)c3)CCOCC2)cc1 | 0 | -3 | -5 | -5 | -3 | -8 | nt
CCCCNc1c2c(nc3c(-c4ccccc4)c(C)nn13)CCC2 | -6 | 0 | -8 | -8 | 13* | -15 | 2
COc1cccc(NC(=O)c2cccc(C)c2[N+](=O)[O-])c1 | -1 | 0 | 0 | 0 | 14* | -3 | 2
COc1ccc(C2CC(C(F)(F)F)n3ncc(C(=O)Nc4cccc(O)c4)c3N2)cc1OC (stereo not drawn) | -4 | -1 | 0 | 0 | 13* | 3 | -3
O=C(CN(CC1CCCO1)C(=O)CCC(=O)Nc1ccccn1)NCC1CCCO1 (stereo not drawn) | -7 | 4 | -9 | -4 | 1 | -12 | nt
S=C(NCc1ccco1)Nc1ccc(Oc2ccccc2)cc1 | 0 | -3 | 0 | 1 | 11* | 0 | -1
O=C(N=C1SCC(=O)N1c1ccccc1Cl)c1ccco1 | -5 | -6 | -1 | -2 | 14* | 0 | 5
CC(C)Nc1nc(SC(C)C(=O)Nc2ccccc2)nc(N(C)C)n1 (stereo not drawn) | -3 | 0 | 0 | -6 | 10* | -5 | nt
COc1cccc(C(=O)NC(=S)NCc2ccco2)c1 | 0 | -3 | -10 | -8 | 14* | 0 | 0
COc1ccc(S(=O)(=O)NCC2CCCN(C(=O)c3ccccc3)C2)cc1 (stereo not drawn) | -1 | 0 | -1 | -2 | 3 | -6 | nt
O=c1[nH]c2ccc(NC(=S)Nc3ccc(F)cc3)cc2[nH]1 | nt | nt | nt | nt | 9.7* | nt | nt
COc1cccc(CN2CCNC(=O)C2CC(=O)NCCc2nc(C)c(C)s2)c1OC (stereo not drawn) | 1 | -3 | -4 | -4 | -3 | -4 | nt
C[C@H](O)[C@@H](C(=O)N1CCN(C(=O)OC(C)(C)C)CC1)n1cc(CCCCNC(=O)OC(C)(C)C)nn1 | -1 | 3 | -1 | -2 | 22* | -2 | 0
CC(C)(C)C(=O)c1cnc(Nc2ccccc2Cl)s1 | -3 | -1 | 1 | -4 | 16* | -1 | 4
O=c1oc2ccccc2cc1-c1ccc(O)cc1 | -1 | -2 | -6 | -7 | 4 | -3 | nt
CCOC(=O)/C=C1\SCC(=O)N1CC(=O)NCc1cccc(Cl)c1 | -7 | -6 | -10 | -14 | 2 | -5 | nt
Cc1ccc(NC(=O)CN(C)Cc2nc3ccccc3c(=O)[nH]2)c(Br)c1 | -7 | 0 | -5 | -6 | 11* | -8 | 4
CCNC(=O)N1C(=O)C2(OCCO2)c2ccccc21 | -5 | -2 | -6 | -6 | -2 | -10 | nt
COCCNC(=O)CN(CC1CCCO1)C(=O)CCC(=O)Nc1ccccn1 (stereo not drawn) | -11 | -1 | -10 | -8 | 11* | -17 | 0
COc1ccc(CCN2C(=O)N(c3ccc(OC)cc3)C(=O)C2CC(=O)Nc2ccccc2)cc1 (stereo not drawn) | 1 | 0 | -1 | 0 | 21* | -1 | 2
CCOC(=O)c1cnc2ccc(OC)cc2c1NCc1ccccc1 | -3 | -4 | -5 | -3 | 13* | 0 | 0
